The values below come from PubChem BioAssay (NCATS).

Results filed as inconclusive are left out. Active and inactive are the calls of the source. Unless noted, the call rests on the fitted dose curve; in most records, active means well fitted curve in the direction sought with a large enough effect; inconclusive means small, poorly fitted or top-dose-only effect, or another doubt; inactive means no such curve, though single readings can be large; an effect the other way counts as inactive or inconclusive.

A short description of experiment [1]: High-throughput drug toxicity screening in the BPDCN cell line Cal-1 (AID 1224825; call rule not given here). Particulars: Cal-1 BPDCN cell viability, qHTS; at 45.8 µM (top of the series) unless noted. The method in brief: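 CellTiter-Glo luminescence after 48 h compound exposure; percent activity scaled with DMSO as 100% and bortezomib (9.2 uM final) as 0%. Cal-1 cells seeded at 500/well in RPMI, 10% FBS, no phenol red.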
For orientation: In qHTS, concentration-response curves come from the screen itself.

The nature of experiment [2]: qHTS assay for measurement of the activity of small molecule inhibitors on Zika virus induced Caspase-3 activity in human iPSC derived neural progenitor cells (hNPCs) (AID 1224857). Further: % of control where 0% means no effect; nearly all actives have a fitted effect of over 65% in size. Conditions: hNPCs ZIKV-induced caspase-3/7, Caspase-Glo luminescence, 6 h; series mostly up to 45.7 µM. In short, it runs like this: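 Pretreat hNPCs with compound 1 h; infect ZIKV 2 FFU/cell; 6 h 37 C, 5% CO2; Caspase-Glo 3/7, 30 min RT; luminescence; normalize to no-virus and virus-only wells.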

Experiment [3] is described as follows: qHTS assay for measurement of the activity of small molecule inhibitors on Zika virus induced Caspase-3 activity in human astrocytoma cells (AID 1224859).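 Further: plate controls were ZIKV-infected untreated cells for no effect and uninfected cells for full effect.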 Conditions: SNB-19 ZIKV-induced caspase-3/7, luminescence, 6 h; series mostly up to 45.7 µM. The method in brief:
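Human SNB-19 astrocytoma cells in RPMI 1640 with 10% FBS receive compound one hour ahead of Zika virus at 2 FFU/cell. After 6 h infection, caspase-3/7 activity is detected by Caspase-Glo luminescence.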

A short description of experiment [4]: qHTS Screen of the MIPE 4.0 Collection Against Ewings Sarcoma (TC71) (AID 1259253). Further: nearly all actives have a fitted effect of over 40% in size. Further: potency means the concentration at half of the fitted maximal effect. Conditions: TC71 Ewing sarcoma viability, CellTiter-Glo, 48 h; series mostly up to 45.8 µM. In short, it runs like this:
(§1)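 Dose series incubated 48 h with cells in RPMI plus 5% FBS, glutamine and penicillin/streptomycin; cell viability then quantified via CellTiter-Glo.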

Experiment [5] can be described thus: qHTS Screen of the MIPE 4.0 Collection Against Ewings Sarcoma (EW8) (AID 1259255). Further: nearly all actives have a fitted effect of over 35% in size. Further: potency means the concentration at half of the fitted maximal effect.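 On viability: 100% = DMSO-treated cells and 0% = medium-only wells without cells.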 Particulars: EW8 Ewing sarcoma viability, CellTiter-Glo, 48 h; series mostly up to 45.8 µM. In short, it runs like this:
as §1

Experiment [6] can be described thus: qHTS Screen of the MIPE 4.0 Collection Against Ewings Sarcoma (TC32) (AID 1259256). Further: nearly all actives have a fitted effect of over 45% in size. Further: potency means the concentration at half of the fitted maximal effect. Conditions: TC32 Ewing sarcoma viability, CellTiter-Glo, 48 h; series mostly up to 45.8 µM. The method in brief: as §1
Experiment [7] is described as follows: qHTS assay to identify small molecule inhibitors of chordoma cells - UCH-2 (AID 1259356). Further: potency means the concentration at half of the fitted maximal effect. Conditions: UCH-2 chordoma viability, CellTiter-Glo ATP luminescence, 48 h; series mostly up to 46.1 µM.
Experiment [8] can be described thus: qHTS assay to identify small molecule inhibitors of chordoma cells - UCH-1 (AID 1259355). Further: nearly all actives have a fitted effect of over 55% in size. Further: potency means the concentration at half of the fitted maximal effect. Particulars: UCH-1 chordoma viability, CellTiter-Glo, 48 h, combination, with auranofin plus four topoisomerase inhibitors; series mostly up to 46.1 µM. In short, it runs like this:
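Screening used approved and investigational drugs in 15-point titration against 800 seeded cells per well. A fixed combination of auranofin with camptothecin, doxorubicin, rubitecan and topotecan followed compound addition, and growth was scored by CellTiter-Glo after 48hr.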

Experiment [9] in a line: qHTS Screen of the MIPE 4.0 Collection Against Ewings Sarcoma (RDES) (AID 1259252). Further: nearly all actives have a fitted effect of over 35% in size. Further: potency means the concentration at half of the fitted maximal effect. Particulars: RD-ES Ewing sarcoma viability, CellTiter-Glo, 48 h; series mostly up to 45.8 µM. The method in brief: as §1

Consider `Cn1nnc2c(C(N)=O)ncn2c1=O`, for which the viability (% of control) in [1] is 80.1%. Besides, the Potency result in experiment [2], in [3], in experiment [4], in experiment [5], in experiment [6] and in experiment [7] was “inactive” throughout.
On to `Nc1[nH]c(=O)ncc1F`, for which the viability (% of control) in experiment [1] turned out to be 22.3%. Besides, the Potency result in [2], in experiment [3], in experiment [5], in experiment [8] and in experiment [7] was “inactive” in each case. Moreover, the Potency in experiment [4] is 18.7 µM (active); in [6] it was 13.2 µM (active).
Consider `Cc1nnc(C(=O)NC(C)(C)c2nc(C(=O)NCc3ccc(F)cc3)c(O)c(=O)n2C)o1`, for which the viability (% of control) in [1] is 134%. Further, the Potency result in experiment [3], in experiment [9], in [4], in experiment [5] and in [6] was “inactive” each time.
Regarding `CNC1CCCN(c2c(F)cc3c(=O)c(C(=O)O)cn(C4CC4)c3c2OC)C1` (stereo not drawn), in experiment [1], the viability (% of control) is 32.3%. Besides, the Potency entry in [2], in experiment [3], in [8] and in experiment [7] was “inactive” throughout. Besides, the Potency in [9] is 14.8 µM (active); in experiment [4] it was 18.7 µM (active); in experiment [6], 20.9 µM (active).
For `COc1ccc2cc3[n+](cc2c1OC)CCc1cc2c(cc1-3)OCO2`, the viability (% of control) in experiment [1] stood at 7.43%. For the same molecule, the Potency result in [2], in experiment [3], in [8] and in experiment [7] was “inactive” in each case. In addition, the Potency in experiment [4] is 5.9 µM (active); in experiment [5] it was 11.8 µM (active); in experiment [6] it was 7.43 µM (active).
`CN1CCCC(n2nc(Cc3ccc(Cl)cc3)c3ccccc3c2=O)CC1` (stereo not drawn): the viability (% of control) in [1] was determined as 7.4%. The Potency entry in experiment [2], in experiment [3], in experiment [8] and in experiment [7] was “inactive” throughout. Besides, the Potency in experiment [4] was 2.64 µM (active); in [5], 8.33 µM (active); in [6] it was 3.72 µM (active).
Consider `CC1=C(C(=O)O)N2C(=O)[C@@H](NC(=O)C(N)c3ccccc3)[C@H]2SC1` (stereo partly drawn), for which, in [1], the viability (% of control) worked out at 12.1%. Further, the Potency entry in experiment [2], in experiment [3], in experiment [4], in experiment [5] and in experiment [6] was “inactive” in each case.
For `CC(C)C[C@H](NC(=O)[C@H](CCc1ccccc1)NC(=O)CN1CCOCC1)C(=O)N[C@@H](Cc1ccccc1)C(=O)N[C@@H](CC(C)C)C(=O)[C@@]1(C)CO1`, the viability (% of control) in experiment [1] came out at 3.67%. Also, the Potency result in experiment [2] and in [3] was “inactive” throughout. For the same molecule, the Potency in experiment [4] is 0.0372 µM (active); in [5], 0.0132 µM (active); in [6], 0.0148 µM (active).
In the case of `OC(Cn1cncn1)(Cn1cncn1)c1ccc(F)cc1F`, the viability (% of control) in experiment [1] came out at 114%. The Potency result in [2], in [3], in experiment [4], in [5], in experiment [6] and in experiment [8] was “inactive” throughout. Further, the Potency entry in experiment [7] was “inactive”.
For the molecule `CCCN[C@H]1CCc2nc(N)sc2C1`, the viability (% of control) in experiment [1] came out at 78%. The Potency entry in [2], in experiment [3], in [4], in experiment [5], in [6] and in experiment [8] was “inactive” each time. Also, the Potency result in experiment [7] is “inactive”.
Consider `Clc1ccccc1CN1CCc2sccc2C1`, for which the viability (% of control) in [1] is 45.9%. Further, the Potency entry in experiment [2], in experiment [3], in experiment [4], in experiment [5] and in [6] was “inactive” in each case.
Regarding `CC(C)OC(=O)C(C(=O)OC(C)C)=C1SC=CS1`, in experiment [1], the viability (% of control) was 94.2%. Moreover, the Potency entry in experiment [2], in [3], in [4], in experiment [5], in experiment [6] and in experiment [8] was “inactive” in each case. Also, the Potency result in experiment [7] is “inactive”.
For `O=S(=O)(c1cccc2cnccc12)N1CCCNCC1`, the viability (% of control) in experiment [1] amounted to 94.6%. The Potency result in [2], in [3], in experiment [5], in experiment [6], in [8] and in [7] was “inactive” throughout. The Potency in experiment [9] was 26.4 µM (active).
`O=C(NCC1CN(c2ccc(N3CCOCC3=O)cc2)C(=O)O1)c1ccc(Cl)s1` (stereo not drawn): the viability (% of control) in experiment [1] turned out to be 48.9%. The Potency entry in experiment [3], in experiment [9], in [4], in experiment [5] and in [6] was “inactive” in each case.
With `CCCCCCNC(=O)n1cc(F)c(=O)[nH]c1=O`, the viability (% of control) in experiment [1] is 33.8%. Moreover, the Potency result in experiment [2], in [3], in experiment [8] and in [7] was “inactive” throughout. For the same molecule, the Potency is 8.33 µM (active) in experiment [4] and 18.7 µM (active) in experiment [6].
For `Nc1nc(=S)c2[nH]cnc2[nH]1`, the viability (% of control) in experiment [1] worked out at 7.77%. The Potency result in [2] and in [3] was “inactive” in each case. Moreover, the Potency is 0.935 µM (active) in experiment [9], 0.935 µM (active) in experiment [4] and 0.526 µM (active) in experiment [6].
With `CC1=CC(=O)c2ccccc2C1=O`, the viability (% of control) in experiment [1] turned out to be 1.39%. The Potency result in [2], in [3] and in experiment [7] was “inactive” throughout. Also, the Potency in experiment [4] and in [6] was 26.4 µM (active) each time.
With `CCc1c2c(nc3ccc(OC(=O)N4CCC(N5CCCCC5)CC4)cc13)-c1cc3c(c(=O)n1C2)COC(=O)[C@]3(O)CC`, the viability (% of control) in experiment [1] was 8.86%. In addition, the Potency result in experiment [2], in experiment [3], in experiment [6], in [8] and in experiment [7] was “inactive” each time. For the same molecule, the values for the Potency in experiment [4] and in experiment [5] were 0.332 µM (active) and 0.469 µM (active), respectively.
In the case of `O=C(O)c1ccc(-n2nc(-c3ccccc3O)nc2-c2ccccc2O)cc1`, in [1], the viability (% of control) was found to be 25.8%. The Potency result in experiment [2] and in [3] was “inactive” each time. Further, the Potency in experiment [4] is 14.8 µM (active); in experiment [5], 20.9 µM (active).
Take `COc1cc(NCc2ccc3nc(N)nc(N)c3c2C)cc(OC)c1OC`: the viability (% of control) in experiment [1] worked out at 3.95%. Besides, the Potency result in experiment [3] and in experiment [7] was “inactive” throughout. Also, the Potency in experiment [9] is 3.32 µM (active); in experiment [4], 0.833 µM (active); in [5], 1.32 µM (active); in [6] it was 0.833 µM (active).
With `CCc1cc(C(N)=S)ccn1`, the viability (% of control) in experiment [1] worked out at 95.1%. In addition, the Potency entry in experiment [3], in [9], in [5], in experiment [8] and in experiment [7] was “inactive” in each case. For the same molecule, the Potency in [4] is 20.9 µM (active).
Take `CN1CCN(c2c(F)cc3c(=O)c(C(=O)O)cn4c3c2OCN4C)CC1`: the viability (% of control) in experiment [1] came to 117%. For the same molecule, the Potency result in experiment [3], in experiment [9], in experiment [4], in experiment [5], in experiment [6] and in experiment [8] was “inactive” each time. Further, in [7], the Potency entry was “inactive”.
`Cc1onc(-c2ccccc2Cl)c1C(=O)N[C@@H]1C(=O)N2[C@@H]1SC(C)(C)[C@@H]2C(=O)O`: the viability (% of control) in experiment [1] is 97.4%. For the same molecule, the Potency entry in experiment [3], in experiment [9], in [4], in experiment [5], in experiment [6] and in experiment [8] was “inactive” throughout. For the same molecule, the Potency result in experiment [7] was “inactive”.
Turning to `CC[C@H](NC(C)C)[C@H](O)c1ccc(O)c2[nH]c(=O)ccc12`, the viability (% of control) in experiment [1] amounted to 121%. For the same molecule, the Potency result in [3], in experiment [4], in [5], in experiment [6], in experiment [8] and in experiment [7] was “inactive” throughout.
Take `CS(=O)(=O)c1ccc([C@@H](O)[C@@H](CO)NC(=O)C(Cl)Cl)cc1`: in experiment [1], the viability (% of control) was determined as 86.4%. The Potency entry in [3], in experiment [8] and in experiment [7] was “inactive” each time. Moreover, the Potency was 13.2 µM (active) in experiment [9], 16.6 µM (active) in experiment [4] and 18.7 µM (active) in [6].
In the case of `O=C(O)CSCC(=O)NC1CCSC1=O` (stereo not drawn), in experiment [1], the viability (% of control) turned out to be 112%. The Potency result in experiment [3], in experiment [4], in experiment [5] and in experiment [6] was “inactive” each time.
With `CN(C)c1ccc(C(=C2C=CC(=[N+](C)C)C=C2)c2ccc(N(C)C)cc2)cc1`, in [1], the viability (% of control) was 1.42%. In addition, the Potency entry in [3] and in experiment [6] was “inactive” throughout. In addition, the Potency was 0.372 µM (active) in experiment [9]; 0.296 µM (active) in experiment [4]; 0.418 µM (active) in [5]; 22.4 µM (active) in [8]; 7.3 µM (active) in [7].
Turning to `COc1nc(N)nc2c1ncn2[C@@H]1O[C@H](CO)[C@@H](O)[C@@H]1O`, the viability (% of control) in [1] is 78%. The Potency entry in experiment [3], in experiment [4], in experiment [5], in [6], in experiment [8] and in experiment [7] was “inactive” in each case. Besides, the Potency in [9] is 20.9 µM (active).
